Assay results reported in PubChem BioAssay (NCI).
The panel holds about 83,000 compounds, 20% with a hit somewhere; the sample as a whole holds those more often.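 A percent growth of 40 corresponds to 60% growth inhibition; 0 means no net growth; -100 means all cells died. Active threshold: below 10.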 Unmarked numbers belong to inactive results. Activity calls are given as the source filed them.

What was measured:
Test in all cases: NCI-60 one-dose screen, 48 h (100 = growth as untreated, 0 = no growth, -100 = all killed)
Conditions in all cases: 10 µM unless noted
NCI-H226 lung = system: NCI-H226 lung
NCI-H322M lung = system: NCI-H322M lung
HOP-62 NSCLC = system: HOP-62 NSCLC
NCI-H460 lung = system: NCI-H460 lung
HOP-92 NSCLC = system: HOP-92 NSCLC
NCI-H522 lung = system: NCI-H522 lung
A549/ATCC NSCLC = system: A549/ATCC NSCLC
786-0 renal = system: 786-0 renal
COLO 205 colon = system: COLO 205 colon
DU-145 prostate = system: DU-145 prostate
K-562 leukemia = system: K-562 leukemia
MALME-3M melanoma = system: MALME-3M melanoma
MDA-MB-231 breast = system: MDA-MB-231 breast
RXF 393 renal = system: RXF 393 renal
SF-268 CNS = system: SF-268 CNS
SF-295 CNS = system: SF-295 CNS
SF-539 CNS = system: SF-539 CNS
UACC-257 melanoma = system: UACC-257 melanoma
M14 melanoma = system: M14 melanoma

Row | Compound | growth (NCI-H226 lung) | growth (NCI-H322M lung) | growth (HOP-62 NSCLC) | growth (NCI-H460 lung) | growth (HOP-92 NSCLC) | growth (NCI-H522 lung) | growth (A549/ATCC NSCLC) | growth (786-0 renal) | growth (COLO 205 colon) | growth (DU-145 prostate) | growth (K-562 leukemia) | growth (MALME-3M melanoma) | growth (MDA-MB-231 breast) | growth (RXF 393 renal) | growth (SF-268 CNS) | growth (SF-295 CNS) | growth (SF-539 CNS) | growth (UACC-257 melanoma) | growth (M14 melanoma)
1 | CCCCCCCCCCCCCCCC(N)c1ccccc1 (centres undefined) | 87.6% | 92.9% | -33.9% (active) | -66.8% (active) | 31.4% | 63.5% | 31.9% | 1.55% (active) | -57.8% (active) | -62.9% (active) | 0.445% (active) | 79.5% | -71.9% (active) | -89.4% (active) | -38.9% (active) | -49.5% (active) | 88.4% | 82.6% | 3.85% (active)
2 | O=C(COc1ccc(-c2nc3ccccc3[nH]2)cc1)N=Nc1c(O)[nH]c2ccc(Cl)cc12 | 97% | 101% | 99.9% | 30.7% | 93% | 93.6% | 99% | 46% | 53.3% | 91.9% | 2.09% (active) | 93.3% | 84.6% | 88.2% | 99.3% | 91.2% | 93.3% | 104% | 87%
3 | OCCCC1CCN(C(Cc2ccccc2)c2ccccc2)CC1 (centres undefined) | 102% | 93.7% | 87.2% | 106% | 80.6% | 43.9% | 73.3% | 82.5% | 79.9% | 103% | 113% | 93.8% | 97.8% | 111% | 90.6% | 98.7% | 85.6% | 96.4% | 88.8%
4 | COc1cccc(/C=C/C(=O)c2cc3c(N)c(C(=O)Nc4ccccc4)sc3nc2C)c1 |  | 67.9% | 13.6% | -22.5% (active) | 64.4% | 7.06% (active) | 34.3% | -38.2% (active) | 67.6% | 12% | 13.3% | 68.6% | 17.1% | -74.6% (active) | 18.2% | 44.8% | -16% (active) | 71.8% | 29.9%
5 | Cc1ccccc1/C=C1\CN(C(=O)OC(C)(C)C)C/C(=C\c2ccccc2C)C1=O | 42.2% | 80.9% | 48.2% | -38.3% (active) | 82.6% | 20.8% | 49.1% | 25.8% | -28.5% (active) | 9.09% (active) | 5.76% (active) | 73.7% | 42.7% | 61.1% | 2.68% (active) | 24.6% | 31.2% | 74.3% | 30.7%
6 | COC1C[C@H](O[C@@H]2C[C@H](O[C@@H]3C[C@H](O[C@@H]4C(=O)c5c(cc6cc(O[C@H]7C[C@@H](O[C@H]8C[C@@H](O)[C@H](O)C(C)O8)[C@H](O)C(C)O7)c(C)c(O)c6c5O)C[C@H]4C(OC)C(=O)[C@@H](O)[C@@H](C)O)OC(C)[C@H]3O)OC(C)[C@@H]2O)OC(C)[C@@H]1O (some centres undefined) | 3.22% (active) | 6.22% (active) | -7.62% (active) | 6.26% (active) | -12.1% (active) | -33.1% (active) | 1.74% (active) | -5.74% (active) | -78.3% (active) | 14% | 4.88% (active) | -59.4% (active) | -7.44% (active) | -50.9% (active) | 18.3% | 7.37% (active) | -8.29% (active) | -37.3% (active) | -22.7% (active)
7 | O=C(Cn1c2c(c3ccccc31)CCCC2)Nc1ccc(-c2nc3ccccc3s2)cc1 | 106% | 101% |  | 101% | 89.6% | 94.9% | 105% | 109% | 104% | 98.8% | 74.4% | 105% | 96% | 105% | 97.6% | 103% | 102% | 106% | 108%
8 | O=C1Nc2ccccc2/C1=C\c1nc(-c2ccccc2)n2ccccc12 | 91% | 92% | 92.9% | 94.4% | 121% | 77.7% | 92.7% | 99.4% | 110% | 86.4% | 77.2% | 119% | 60.6% | 78% | 93.9% | 97.6% | 101% | 124% | 79.8%
9 | COc1ccc(/C(C)=C(/c2ccc(OCCCN(C)C)cc2)c2ccc(OC(=O)Cc3ccccc3)cc2)cc1 | 91.5% | 98.3% | 83.3% | 70.8% | 50.5% | 57.5% | 58.4% | 71.6% | 76.1% | 94.2% | 11.9% | 95% | 59.7% | 67.8% | 76% | 51.3% | 76.1% | 82.1% | -19.6% (active)
